The term % Inhibition denotes the relative decrease from the control value, in per cent.

The campaign covered roughly 4,800 compounds. About 420 (8.8%) showed an effect of 50% or more. The sample as a whole holds a higher share of strong results than the screen did.

These results are taken from ChEMBL document CHEMBL4888484, “Replenishing the malaria drug discovery pipeline: Screening and hit evaluation of the MMV Hit Generation Library 1 (HGL1) against asexual blood stage Plasmodium falciparum ,using a nano luciferase reporter read-out” (2022).

This test relates to Plasmodium falciparum. Put plainly: Confirmatory screen in NF54 nanoGlo assay, in single point, at 2uM, 72h. As to conditions: timepoint 72 hour. It counts as functional, Erythrocyte.
As for `COc1ccc(C)cc1NC(=O)c1nn(-c2ccccc2)c2ccccc2c1=O`, the “% Inhibition” value is 17%.
The figure for `NCc1cccc(C(=O)N2CCc3cc4ccc3[C@@H]2c2cccc(c2)OCCCNC(=O)c2cc(ccc2O)O4)c1` is 93%; for `COc1cc(Cl)c(C)cc1NC(=O)c1nc2cc(C)c(C)cc2n(C)c1=O` it is -3%.
The figure for `Cc1[nH]ccc(=O)c1Cc1c(Cl)cccc1Cl` is -16%; for `Cc1c(C2CC2)n[nH]c1NC(=O)C1CC1c1ccccc1` (centres undefined) it is -1%; for `Cc1cc(C(=O)NCc2ccco2)nn1C(F)F` it is -13%.
The figure for `Clc1ccc(-c2onc3c2CCCC3)cc1` is 2%; for `CC(C)CCn1nnnc1[C@]1(N(C)C)CCCN(C(=O)c2cccn2C)C1` it is 88%.
As for `C[C@](O)(CCc1ccccc1)C(=O)NCCc1ncc[nH]1`, the “% Inhibition” value is reported as 3%.
The figure for `O=C(c1cc2ncccn2n1)N1CCc2ccccc2C1` is -3%; for `CC(C)(C)c1ccc(-c2cc(C[C@H]3CNCC[C@H]3CC(=O)NCCN3CCOCC3)no2)cc1` it is 9%; for `Nc1cc(C(F)(F)F)c(Br)cc1Br` it is -16%.
Regarding `COC(=O)c1nc2ccccc2c(-c2cn(-c3ccc(C(F)(F)F)cc3)nn2)c1C(=O)OC`, the “% Inhibition” value was 1%.
The value for `Cc1ccc(C(=O)OCC(=O)Nc2ccc3c(c2)OCO3)cn1` was -2%.
The value for `Cn1nc(C(=O)N2CCCCC[C@H]2C2CCCCC2)ccc1=O` was -10%; that for `Cc1c(-c2ccc(F)cc2)[nH]c2ccc(CNc3nccc(N(C)C)n3)cc12` was 29%.
The figure for `N#Cc1c(CN2CCOCC2)cc(=O)n2c1[nH]c1ccccc12` is -4%; for `Cc1cccc(C(=O)Nc2c(C#N)c(-c3ccccc3)c(-c3ccccc3)n2Cc2ccccc2)c1` it is 3%; for `C[C@@H](CNc1nc(-c2ccccc2)nc2nc(-c3ccc(Cl)cc3)oc12)N1CCCCC1` it is 60%.
As for `O=C(Nc1ccccc1)c1ccc2c(c1)C(=O)N(CCc1ccccc1)C2=O`, the “% Inhibition” value was determined as -9%.
The value for `Cc1cc(-c2nnc3n2CC(C)(C)CC3)c(C)o1` was 2%; that for `Cn1cc(C(=O)N2N=CC[C@]2(O)C(F)(F)F)cn1` was 1%.
The value for `CC(C)(C)OC(=O)NS(=O)(=O)Nc1nccs1` was -13%; that for `OCCNCc1ccc(Cl)cc1Cl` was 0%.
For the compound `CCN1CCC(NC(=O)CCc2c[nH]c3ccccc23)CC1`, the “% Inhibition” value is reported as 4%.
The figure for `Cn1cc(C(C(=O)O[C@@H]2C[C@@H]3CC[C@@]2(C)C3(C)C)c2cn(C)c3ccccc23)c2ccccc21` is 0%.
In the case of `Cc1ccnc(CNC(=O)N[C@H]2CCc3ccc(F)cc32)c1`, the “% Inhibition” value was determined as -10%.
The value for `CN(Cc1nccn1C)C(=O)c1cc2ccccc2[nH]1` was 5%; that for `NC(=O)c1ccccc1NC(=O)C1CCN(c2cc(C3CC3)ncn2)CC1` was 53%; that for `CS(=O)(=O)N1CC[C@H](CC(=O)N2CCN(c3ccc(F)cc3)CC2)C1` was -14%.
The figure for `COc1ccc(CCc2nnc3n2CCOC3)cc1` is -4%; for `COc1cc(OC)cc(C2(O)CCN(C(=O)CCc3ccccc3F)CC2)c1` it is -10%; for `C=CCNC(=O)N1CCC(c2nc(C)ccc2C(=O)N2CCCC2)CC1` it is -2%.
The figure for `C[C@@](CO)(NC(=O)Nc1cc(-c2ccco2)ccc1F)C1CC1` is -4%; for `FC(F)Oc1cccc(-c2cc(C(F)(F)F)c3c(-c4ccc5c(c4)OCO5)noc3n2)c1` it is 8%.
Take `COCCN(CC1CN(Cc2cccs2)CC1c1cccc(F)c1)C(=O)C(C)C` (centres undefined): the “% Inhibition” value is on record as -3%.
The figure for `Clc1ccc(-c2noc(C3CNC3)n2)cc1` is 21%; for `COc1ccc(NC(=O)[C@@H](C)C2CCOCC2)cc1` it is -6%; for `CN([C@H]1CCc2ccccc21)S(=O)(=O)c1ccc2c(c1)CCC2` it is 7%.
The figure for `CCc1n[nH]c(=O)c(C(=O)Nc2cnc3[nH]nc(C)c3c2)c1CC` is -1%; for `CCN(CC)CC(O)COc1c(Br)cc(C(C)(C)c2cc(Br)c(OCC(O)CN(CC)CC)c(Br)c2)cc1Br` (centres undefined) it is 99%.
The value for `CC(C)n1ccc(CN2CCC[C@H](c3cc(C(F)(F)F)[nH]n3)C2)n1` was -9%; that for `Cc1cc(C)n(-c2ccc(CN3C(=O)NC4(CCCC4)C3=O)cc2)n1` was -4%.
Consider `COc1ccnc(CN2CCC[C@H](c3nc(-c4ccccc4)c[nH]3)C2)c1OC`, for which the “% Inhibition” value is 67%.
The figure for `Cn1cc(-c2nn(S(=O)(=O)c3ccccc3)c(-c3cnn(C)c3)c2Cl)cn1` is 2%.
The value for `O=C(COc1ccccc1Cl)Nc1ccc(C2(c3ccc(NC(=O)COc4ccccc4Cl)cc3)c3ccccc3-c3ccccc32)cc1` was 0%; that for `C[C@H]1CCc2c(cnc3c(C(=O)NC4CC4)cnn23)C1` was -8%.
The figure for `Cn1ccc(NC(=O)c2cccc3ccccc23)n1` is -8%; for `CCc1ccc(NC(=O)[C@@H]2CCn3c(C(=O)c4ccccc4)ccc32)cc1` it is 1%; for `CC(C)CC[C@@H](CCNC1CCN(C)CC1)c1ccc(Cl)cc1` it is 80%.
`CC[C@H](C)NS(=O)(=O)c1cccc(N)c1`: the “% Inhibition” value is listed as -4%.
The value for `CC(C)(C)CCS(=O)(=O)N1CCC[C@H]1C1CCCCC1` was 0%; that for `Cc1cc(C)nc([C@@H](C#N)C(=O)c2ccnc(OCC(F)F)c2)n1` was -7%; that for `COc1ccc(N(Cc2ccc(F)cc2)S(=O)(=O)c2ccc3nncn3c2)cc1` was -13%.
The value for `COc1ccc(N2CCN(c3nc(-c4ccccc4)cs3)CC2)cc1` was -6%; that for `Cc1cc(C(=O)Nc2ccc3ccccc3c2)co1` was -5%.
As for `O=c1[nH]c2cc3c(cc2c(=O)n1Cc1nc(-c2ccc(Cl)cc2)no1)OCO3`, the “% Inhibition” value amounted to -1%.
The value for `CCCNC(=O)CNC(=NC1CC1)NCc1ccccc1C` was -3%; that for `CC(C)NC(=O)C(=O)Nc1nccs1` was -14%; that for `Cc1cc(C(=O)N(CCN(C)C)c2ccccc2)c(C)s1` was -1%.
The figure for `Brc1cncnc1N1CCC[C@H](c2nnn[nH]2)C1` is -15%; for `COc1ccc(Cl)cc1C(=O)Nc1cc(C2CC2)nn1-c1nc(C)cc(=O)[nH]1` it is 66%; for `Oc1ccc(C2=C(c3ccccc3)N=NCN2O)c(O)c1` it is -14%.
The value for `Cc1cccc(C(=O)Nc2ccc(N3CCCCCC3)cc2C(=O)O)c1` was -10%.
